# Source: publication PMC7862700, “An all-to-all approach to the identification of sequence-specific readers for epigenetic DNA modifications on cytosine”
# What was measured:
# Assay in all cases: DAPPL (digital affinity profiling via proximity ligation, sequencing); 10 mM Tris-HCl pH 7.5, 50 mM NaCl, 1 mM DTT, 4% glycerol, room temperature, 30 min; GST-TFs on glutathione beads, 16-mer random dsDNA library, 0.1% formaldehyde crosslink after washing; high values mean tight binding
# FLI1 = target: T1, FLI1 (Homo sapiens, UniProt Q01543 1-452); settings: protein: recombinant; tags: N-terminal GST; dsDNA, one strand shown
# T1 sequence: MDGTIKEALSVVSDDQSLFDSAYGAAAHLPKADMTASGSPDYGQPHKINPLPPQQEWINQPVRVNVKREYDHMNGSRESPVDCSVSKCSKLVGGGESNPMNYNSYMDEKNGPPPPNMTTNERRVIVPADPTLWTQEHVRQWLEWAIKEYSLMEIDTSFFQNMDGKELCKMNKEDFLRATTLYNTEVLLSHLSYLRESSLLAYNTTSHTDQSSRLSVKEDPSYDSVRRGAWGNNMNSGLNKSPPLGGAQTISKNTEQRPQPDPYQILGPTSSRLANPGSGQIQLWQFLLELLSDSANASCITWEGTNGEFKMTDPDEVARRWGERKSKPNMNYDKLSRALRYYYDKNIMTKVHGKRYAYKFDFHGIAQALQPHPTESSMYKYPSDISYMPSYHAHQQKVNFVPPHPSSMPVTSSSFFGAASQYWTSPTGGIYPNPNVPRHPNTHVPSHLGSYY
# In short: (§1)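 GST fusions of human transcription factors were expressed in yeast and captured with glutathione beads. Once given DNA barcodes and pooled alongside a tag-only sample, they were incubated for 30 min at room temperature with 200 nmole of a random double-stranded 16-mer DNA library in Tris/NaCl/DTT/glycerol buffer, then washed, crosslinked (0.1% formaldehyde), proximity-ligated, PCR-amplified and sequenced on an Illumina NextSeq500. The binding signal of each hexamer is its read frequency for a factor divided by its frequency for the tag-only sample.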
# ELK1 = target: T2, ELK1 (Homo sapiens, UniProt P19419 1-428); settings: protein: recombinant; tags: N-terminal GST; dsDNA, one strand shown
# T2 sequence: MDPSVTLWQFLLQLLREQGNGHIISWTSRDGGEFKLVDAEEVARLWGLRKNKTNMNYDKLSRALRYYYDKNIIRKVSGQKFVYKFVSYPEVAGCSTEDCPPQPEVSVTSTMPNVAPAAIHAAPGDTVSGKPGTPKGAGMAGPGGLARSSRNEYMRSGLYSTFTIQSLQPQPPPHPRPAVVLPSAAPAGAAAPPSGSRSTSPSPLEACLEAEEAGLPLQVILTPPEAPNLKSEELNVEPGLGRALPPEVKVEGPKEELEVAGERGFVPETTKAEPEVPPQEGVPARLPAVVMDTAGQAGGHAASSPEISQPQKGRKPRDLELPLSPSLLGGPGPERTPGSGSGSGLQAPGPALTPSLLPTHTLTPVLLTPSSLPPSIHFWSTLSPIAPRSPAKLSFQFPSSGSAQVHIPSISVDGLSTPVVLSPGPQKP
# In short: as §1
# GABPA = target: T3, GABPA (Homo sapiens, UniProt Q06546 1-454); settings: protein: recombinant; tags: N-terminal GST; dsDNA, one strand shown
# T3 sequence: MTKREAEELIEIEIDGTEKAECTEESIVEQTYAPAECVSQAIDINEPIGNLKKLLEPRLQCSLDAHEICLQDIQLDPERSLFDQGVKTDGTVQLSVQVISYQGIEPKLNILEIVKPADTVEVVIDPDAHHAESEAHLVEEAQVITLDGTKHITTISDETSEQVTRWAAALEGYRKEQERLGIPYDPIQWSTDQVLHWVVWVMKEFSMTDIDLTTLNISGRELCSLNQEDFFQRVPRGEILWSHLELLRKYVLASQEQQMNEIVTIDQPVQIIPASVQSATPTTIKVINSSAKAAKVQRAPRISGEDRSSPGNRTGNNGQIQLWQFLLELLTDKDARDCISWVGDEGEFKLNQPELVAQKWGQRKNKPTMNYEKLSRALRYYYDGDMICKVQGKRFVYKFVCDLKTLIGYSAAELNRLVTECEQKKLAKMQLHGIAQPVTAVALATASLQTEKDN
# In short: as §1
# ERG = target: T4, ERG (Homo sapiens, UniProt P11308 1-479); settings: protein: recombinant; tags: N-terminal GST; dsDNA, one strand shown
# T4 sequence: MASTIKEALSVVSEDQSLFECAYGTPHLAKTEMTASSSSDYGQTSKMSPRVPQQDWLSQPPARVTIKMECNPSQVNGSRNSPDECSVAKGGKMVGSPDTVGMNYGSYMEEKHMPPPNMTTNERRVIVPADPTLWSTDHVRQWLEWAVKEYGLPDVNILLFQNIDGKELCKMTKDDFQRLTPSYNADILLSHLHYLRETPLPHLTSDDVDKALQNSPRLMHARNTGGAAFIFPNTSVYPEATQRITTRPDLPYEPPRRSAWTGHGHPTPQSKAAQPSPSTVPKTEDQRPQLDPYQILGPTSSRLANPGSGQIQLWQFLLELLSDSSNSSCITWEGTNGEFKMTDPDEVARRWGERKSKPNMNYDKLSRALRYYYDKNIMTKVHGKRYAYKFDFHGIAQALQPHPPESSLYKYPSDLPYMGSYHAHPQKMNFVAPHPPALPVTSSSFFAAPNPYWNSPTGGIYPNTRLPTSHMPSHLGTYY
# In short: as §1
# ELF1 = ELF1 (Homo sapiens, UniProt P32519 1-619); settings: protein: recombinant; tags: N-terminal GST; dsDNA, one strand shown
# ELF1, sequence (P32519 whole entry): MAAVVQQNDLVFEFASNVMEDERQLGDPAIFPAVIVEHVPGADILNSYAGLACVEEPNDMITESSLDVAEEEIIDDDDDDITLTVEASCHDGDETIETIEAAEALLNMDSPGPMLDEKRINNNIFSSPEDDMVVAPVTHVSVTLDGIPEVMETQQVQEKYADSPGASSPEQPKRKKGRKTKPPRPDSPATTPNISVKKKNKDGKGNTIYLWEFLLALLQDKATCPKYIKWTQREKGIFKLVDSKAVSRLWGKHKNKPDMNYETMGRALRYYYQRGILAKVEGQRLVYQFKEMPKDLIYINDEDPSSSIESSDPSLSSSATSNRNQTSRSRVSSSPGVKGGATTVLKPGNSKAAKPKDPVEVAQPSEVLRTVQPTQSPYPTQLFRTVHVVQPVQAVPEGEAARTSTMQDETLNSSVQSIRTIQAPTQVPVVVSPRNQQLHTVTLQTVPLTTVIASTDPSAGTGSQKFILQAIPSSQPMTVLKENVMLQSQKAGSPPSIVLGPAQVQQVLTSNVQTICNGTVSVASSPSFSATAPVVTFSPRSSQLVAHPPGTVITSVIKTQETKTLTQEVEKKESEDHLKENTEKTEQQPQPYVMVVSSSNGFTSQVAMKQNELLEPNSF
# In short: as §1
# EHF = target: T5, EHF (Homo sapiens, UniProt Q9NZC4 1-300); settings: protein: recombinant; tags: N-terminal GST; dsDNA, one strand shown
# T5 sequence: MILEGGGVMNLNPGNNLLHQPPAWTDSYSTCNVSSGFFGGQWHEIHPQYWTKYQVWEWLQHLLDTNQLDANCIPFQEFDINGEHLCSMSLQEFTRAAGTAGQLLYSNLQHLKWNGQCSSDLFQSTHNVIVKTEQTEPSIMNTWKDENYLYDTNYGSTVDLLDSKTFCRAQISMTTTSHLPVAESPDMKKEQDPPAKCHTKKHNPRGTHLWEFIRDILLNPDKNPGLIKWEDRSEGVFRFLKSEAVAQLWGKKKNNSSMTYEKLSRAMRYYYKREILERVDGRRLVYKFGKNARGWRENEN
# In short: as §1
# SPI1 = SPI1 (Homo sapiens, UniProt P17947 1-270); settings: protein: recombinant; tags: N-terminal GST; dsDNA, one strand shown
# In short: as §1
# SPIB = SPIB (Homo sapiens, UniProt Q01892 1-262); settings: protein: recombinant; tags: N-terminal GST; dsDNA, one strand shown
# SPIB, sequence (Q01892 whole entry): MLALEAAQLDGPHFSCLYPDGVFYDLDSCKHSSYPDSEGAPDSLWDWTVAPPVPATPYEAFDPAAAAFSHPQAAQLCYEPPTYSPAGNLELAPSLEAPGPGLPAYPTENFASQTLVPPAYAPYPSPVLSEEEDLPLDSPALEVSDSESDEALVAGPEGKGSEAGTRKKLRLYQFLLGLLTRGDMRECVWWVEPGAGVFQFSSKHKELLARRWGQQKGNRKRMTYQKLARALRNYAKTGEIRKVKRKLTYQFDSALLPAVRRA
# In short: as §1
# ELK3 = target: T6, ELK3 (Homo sapiens, UniProt P41970 1-407); settings: protein: recombinant; tags: N-terminal GST; dsDNA, one strand shown
# T6 sequence: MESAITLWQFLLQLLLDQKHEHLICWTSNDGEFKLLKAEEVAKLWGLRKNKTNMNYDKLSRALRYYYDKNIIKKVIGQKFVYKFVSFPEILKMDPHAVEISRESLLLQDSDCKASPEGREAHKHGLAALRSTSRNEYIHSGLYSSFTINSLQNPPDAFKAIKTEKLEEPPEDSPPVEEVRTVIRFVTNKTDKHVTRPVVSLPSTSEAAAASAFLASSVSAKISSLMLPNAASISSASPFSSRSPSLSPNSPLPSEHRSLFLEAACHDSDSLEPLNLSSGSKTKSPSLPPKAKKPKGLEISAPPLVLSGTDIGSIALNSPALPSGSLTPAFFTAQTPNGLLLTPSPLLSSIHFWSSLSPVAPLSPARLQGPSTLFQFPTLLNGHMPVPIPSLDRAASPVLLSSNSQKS
# In short: as §1
# FEV = target: T7, FEV (Homo sapiens, UniProt Q99581 1-238); settings: protein: recombinant; tags: N-terminal GST; dsDNA, one strand shown
# T7 sequence: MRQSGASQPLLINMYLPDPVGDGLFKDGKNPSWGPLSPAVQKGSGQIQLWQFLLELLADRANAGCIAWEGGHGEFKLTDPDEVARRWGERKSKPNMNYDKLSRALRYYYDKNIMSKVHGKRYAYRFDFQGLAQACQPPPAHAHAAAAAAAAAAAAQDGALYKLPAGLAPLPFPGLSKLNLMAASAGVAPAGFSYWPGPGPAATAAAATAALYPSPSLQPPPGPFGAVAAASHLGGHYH
# In short: as §1
# ETV5 = ETV5 (Homo sapiens, UniProt P41161 1-510); settings: protein: recombinant; tags: N-terminal GST; dsDNA, one strand shown
# ETV5, sequence (P41161 whole entry): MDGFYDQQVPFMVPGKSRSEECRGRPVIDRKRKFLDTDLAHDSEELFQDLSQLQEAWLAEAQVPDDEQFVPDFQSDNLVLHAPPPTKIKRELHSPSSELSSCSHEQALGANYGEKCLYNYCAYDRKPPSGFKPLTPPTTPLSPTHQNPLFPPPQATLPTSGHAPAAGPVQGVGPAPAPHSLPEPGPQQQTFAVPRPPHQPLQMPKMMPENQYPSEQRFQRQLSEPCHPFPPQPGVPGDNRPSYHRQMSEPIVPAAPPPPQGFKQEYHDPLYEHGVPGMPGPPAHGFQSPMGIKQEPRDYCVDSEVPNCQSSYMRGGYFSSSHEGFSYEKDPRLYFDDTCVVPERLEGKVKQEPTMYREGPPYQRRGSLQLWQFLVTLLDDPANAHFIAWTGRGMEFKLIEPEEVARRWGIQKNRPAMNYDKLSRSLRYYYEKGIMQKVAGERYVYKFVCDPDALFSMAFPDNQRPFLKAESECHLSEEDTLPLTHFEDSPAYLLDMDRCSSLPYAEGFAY
# In short: as §1
# HSF1 = HSF1 (Homo sapiens, UniProt Q00613 1-529); settings: protein: recombinant; tags: N-terminal GST; chain copies: 3; dsDNA, one strand shown
# HSF1, sequence (Q00613 whole entry): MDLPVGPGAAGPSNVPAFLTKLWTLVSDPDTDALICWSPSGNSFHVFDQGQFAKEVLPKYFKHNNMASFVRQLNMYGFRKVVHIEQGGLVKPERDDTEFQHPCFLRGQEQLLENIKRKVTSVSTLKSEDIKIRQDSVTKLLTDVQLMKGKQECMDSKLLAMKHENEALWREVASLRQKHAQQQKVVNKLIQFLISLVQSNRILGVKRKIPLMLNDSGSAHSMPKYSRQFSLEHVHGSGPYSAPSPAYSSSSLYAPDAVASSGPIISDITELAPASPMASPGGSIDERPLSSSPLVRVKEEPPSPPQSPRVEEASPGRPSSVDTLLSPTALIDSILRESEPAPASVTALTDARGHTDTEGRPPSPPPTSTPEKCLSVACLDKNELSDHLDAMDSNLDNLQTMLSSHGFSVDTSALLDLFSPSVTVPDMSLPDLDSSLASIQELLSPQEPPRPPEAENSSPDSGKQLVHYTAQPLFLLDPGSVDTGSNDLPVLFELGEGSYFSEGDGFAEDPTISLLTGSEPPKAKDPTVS
# In short: as §1
# SPIC = target: T8, SPIC (Homo sapiens, UniProt Q8N5J4 1-248); settings: protein: recombinant; tags: N-terminal GST; dsDNA, one strand shown
# T8 sequence: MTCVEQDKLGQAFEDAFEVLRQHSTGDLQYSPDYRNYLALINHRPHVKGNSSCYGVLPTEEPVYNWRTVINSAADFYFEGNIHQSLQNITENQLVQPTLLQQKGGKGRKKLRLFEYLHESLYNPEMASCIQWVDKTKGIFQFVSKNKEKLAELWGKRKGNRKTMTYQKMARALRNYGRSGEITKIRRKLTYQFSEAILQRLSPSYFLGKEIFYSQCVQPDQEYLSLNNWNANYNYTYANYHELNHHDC
# In short: as §1
# ELF4 = ELF4 (Homo sapiens, UniProt Q99607 1-663); settings: protein: recombinant; tags: N-terminal GST; dsDNA, one strand shown
# ELF4, sequence (Q99607 whole entry): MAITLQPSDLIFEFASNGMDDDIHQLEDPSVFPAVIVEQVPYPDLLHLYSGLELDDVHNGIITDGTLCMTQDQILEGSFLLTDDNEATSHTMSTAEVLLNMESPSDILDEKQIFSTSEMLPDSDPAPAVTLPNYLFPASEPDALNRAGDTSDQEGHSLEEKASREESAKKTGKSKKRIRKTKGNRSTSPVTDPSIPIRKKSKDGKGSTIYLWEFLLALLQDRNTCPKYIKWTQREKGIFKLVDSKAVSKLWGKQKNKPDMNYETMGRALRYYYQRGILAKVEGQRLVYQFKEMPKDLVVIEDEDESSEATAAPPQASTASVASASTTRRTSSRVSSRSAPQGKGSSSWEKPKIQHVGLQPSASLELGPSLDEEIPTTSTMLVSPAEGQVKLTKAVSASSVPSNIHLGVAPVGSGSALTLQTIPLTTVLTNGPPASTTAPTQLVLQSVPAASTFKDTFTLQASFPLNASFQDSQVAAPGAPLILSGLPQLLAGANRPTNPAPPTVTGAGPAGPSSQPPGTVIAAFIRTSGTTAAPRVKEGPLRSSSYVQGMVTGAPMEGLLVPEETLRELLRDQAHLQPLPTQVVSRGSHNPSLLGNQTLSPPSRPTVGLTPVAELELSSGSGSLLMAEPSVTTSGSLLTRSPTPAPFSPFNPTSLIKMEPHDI
# In short: as §1
# ELK4 = target: T9, ELK4 (Homo sapiens, UniProt P28324-2 1-405); settings: protein: recombinant; tags: N-terminal GST; dsDNA, one strand shown
# T9 sequence: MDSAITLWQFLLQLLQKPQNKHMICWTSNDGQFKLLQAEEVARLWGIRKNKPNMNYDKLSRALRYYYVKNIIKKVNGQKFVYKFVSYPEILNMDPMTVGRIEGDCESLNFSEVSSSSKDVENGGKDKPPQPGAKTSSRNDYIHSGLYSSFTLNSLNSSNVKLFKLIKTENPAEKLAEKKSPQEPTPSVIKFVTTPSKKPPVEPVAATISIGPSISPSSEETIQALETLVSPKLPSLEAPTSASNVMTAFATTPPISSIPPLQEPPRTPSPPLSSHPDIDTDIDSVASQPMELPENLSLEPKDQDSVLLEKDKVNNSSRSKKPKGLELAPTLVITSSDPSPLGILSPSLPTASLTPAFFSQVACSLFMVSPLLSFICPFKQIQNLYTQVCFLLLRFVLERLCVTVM
# In short: as §1
# ETV2 = target: T10, ETV2 (Homo sapiens, UniProt O00321 1-342); settings: protein: recombinant; tags: N-terminal GST; dsDNA, one strand shown
# T10 sequence: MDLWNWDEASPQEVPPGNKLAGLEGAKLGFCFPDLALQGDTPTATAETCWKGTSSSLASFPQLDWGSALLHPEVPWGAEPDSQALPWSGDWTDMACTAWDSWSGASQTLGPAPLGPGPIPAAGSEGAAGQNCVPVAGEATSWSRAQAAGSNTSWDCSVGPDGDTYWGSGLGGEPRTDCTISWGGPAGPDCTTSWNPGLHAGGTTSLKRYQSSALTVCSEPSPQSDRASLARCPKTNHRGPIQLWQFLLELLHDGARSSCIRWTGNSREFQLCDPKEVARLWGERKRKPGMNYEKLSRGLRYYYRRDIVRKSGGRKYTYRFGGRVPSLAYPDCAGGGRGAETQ
# In short: as §1
# ELF3 = target: T11, ELF3 (Homo sapiens, UniProt P78545 1-371); settings: protein: recombinant; tags: N-terminal GST; dsDNA, one strand shown
# T11 sequence: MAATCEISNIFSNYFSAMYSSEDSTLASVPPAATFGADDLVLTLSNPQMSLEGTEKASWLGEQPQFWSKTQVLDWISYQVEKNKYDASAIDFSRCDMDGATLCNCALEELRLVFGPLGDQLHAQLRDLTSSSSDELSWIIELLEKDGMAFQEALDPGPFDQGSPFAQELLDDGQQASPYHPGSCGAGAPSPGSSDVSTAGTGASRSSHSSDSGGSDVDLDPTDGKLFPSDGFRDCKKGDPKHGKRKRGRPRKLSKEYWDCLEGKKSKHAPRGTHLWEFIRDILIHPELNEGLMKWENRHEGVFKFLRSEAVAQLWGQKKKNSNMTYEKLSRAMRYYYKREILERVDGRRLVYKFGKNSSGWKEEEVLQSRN
# In short: as §1
# CRX = CRX (Homo sapiens, UniProt O43186 1-299); settings: protein: recombinant; tags: N-terminal GST; dsDNA, one strand shown
# CRX, sequence (O43186 whole entry): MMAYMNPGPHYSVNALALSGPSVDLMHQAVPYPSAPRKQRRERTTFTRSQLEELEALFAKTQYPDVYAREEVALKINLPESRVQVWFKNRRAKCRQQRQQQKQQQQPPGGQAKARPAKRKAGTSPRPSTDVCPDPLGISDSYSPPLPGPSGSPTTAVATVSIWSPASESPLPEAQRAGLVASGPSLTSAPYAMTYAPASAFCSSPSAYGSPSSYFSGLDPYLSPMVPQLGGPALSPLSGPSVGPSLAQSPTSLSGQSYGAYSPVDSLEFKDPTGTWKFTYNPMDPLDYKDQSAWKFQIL
# In short: as §1
# ETV1 = ETV1 (Homo sapiens, UniProt P50549 1-477); settings: protein: recombinant; tags: N-terminal GST; dsDNA, one strand shown
# ETV1, sequence (P50549 whole entry): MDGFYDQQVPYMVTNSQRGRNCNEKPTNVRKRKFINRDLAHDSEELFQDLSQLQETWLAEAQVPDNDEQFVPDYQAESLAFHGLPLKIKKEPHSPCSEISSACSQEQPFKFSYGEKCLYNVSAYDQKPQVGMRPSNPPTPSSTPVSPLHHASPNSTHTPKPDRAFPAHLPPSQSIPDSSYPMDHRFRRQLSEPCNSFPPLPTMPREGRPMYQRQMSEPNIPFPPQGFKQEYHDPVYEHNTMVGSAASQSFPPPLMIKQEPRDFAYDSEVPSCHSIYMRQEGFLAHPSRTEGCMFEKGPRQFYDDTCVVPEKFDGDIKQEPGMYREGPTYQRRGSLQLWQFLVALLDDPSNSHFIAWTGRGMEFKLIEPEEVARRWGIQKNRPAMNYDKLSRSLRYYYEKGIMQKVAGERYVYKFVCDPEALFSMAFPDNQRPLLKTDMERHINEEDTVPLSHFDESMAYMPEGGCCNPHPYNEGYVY
# In short: as §1
sequence,measurement,setting,value
TCCTAG,binding signal,FLI1,"1.23 fold enrichment (6-mer frequency, TF over GST control)"
same,binding signal,ELK1,"1.11 fold enrichment (6-mer frequency, TF over GST control)"
same,binding signal,GABPA,"1.24 fold enrichment (6-mer frequency, TF over GST control)"
same,binding signal,ERG,"1.17 fold enrichment (6-mer frequency, TF over GST control)"
same,binding signal,ELF1,"1.31 fold enrichment (6-mer frequency, TF over GST control)"
same,binding signal,EHF,"1.22 fold enrichment (6-mer frequency, TF over GST control)"
same,binding signal,SPI1,"1.12 fold enrichment (6-mer frequency, TF over GST control)"
same,binding signal,SPIB,"1.41 fold enrichment (6-mer frequency, TF over GST control)"
same,binding signal,ELK3,"1.2 fold enrichment (6-mer frequency, TF over GST control)"
same,binding signal,FEV,"1.19 fold enrichment (6-mer frequency, TF over GST control)"
same,binding signal,ETV5,"1.33 fold enrichment (6-mer frequency, TF over GST control)"
same,binding signal,HSF1,"1.45 fold enrichment (6-mer frequency, TF over GST control)"
same,binding signal,SPIC,"1.2 fold enrichment (6-mer frequency, TF over GST control)"
same,binding signal,ELF4,"1.29 fold enrichment (6-mer frequency, TF over GST control)"
same,binding signal,ELK4,"1.24 fold enrichment (6-mer frequency, TF over GST control)"
same,binding signal,ETV2,"1.23 fold enrichment (6-mer frequency, TF over GST control)"
same,binding signal,ELF3,"1.2 fold enrichment (6-mer frequency, TF over GST control)"
same,binding signal,CRX,"1.29 fold enrichment (6-mer frequency, TF over GST control)"
same,binding signal,ETV1,"1.41 fold enrichment (6-mer frequency, TF over GST control)"
